About 83,000 compounds went through this panel and 20% of them were active in at least one assay; those are over-represented in the sample as a whole.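 Results are percent growth after 48 hours of single-concentration exposure. 100 means growth as in untreated cells, lower positive values show inhibition; negative values down to -100 show cell death.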 A number with no mark means an inactive call. Activity calls are given as the source filed them. How the source made its calls: active means growth percent below 10; inactive means the rest.

What all share (assay): NCI-60 one-dose screen, 48 h (100 = growth as untreated, 0 = no growth, -100 = all killed)
The test system of experiment [1] is HCT-15 colon. The following applies: 10 µM unless noted.
Experiment [2] relates to HT29 colon. The settings on record: 10 µM unless noted.
The subject of experiment [3] is SNB-75 CNS. The settings on record: 10 µM unless noted.
The test system of experiment [4] is SNB-19 CNS. The settings on record: 10 µM unless noted.
Experiment [5] concerns U251 CNS. The settings on record: 10 µM unless noted.
Experiment [6] relates to PC-3 prostate. The settings on record: 10 µM unless noted.
The test system of experiment [7] is SK-MEL-5 melanoma. The settings on record: 10 µM unless noted.
In experiment [8] the test system is UACC-62 melanoma. The following applies: 10 µM unless noted.
Experiment [9] concerns LOX IMVI melanoma. The settings on record: 10 µM unless noted.
Experiment [10] concerns SK-MEL-28 melanoma. The following applies: 10 µM unless noted.
The subject of experiment [11] is SK-MEL-2 melanoma. The following applies: 10 µM unless noted.
In experiment [12] the test system is EKVX NSCLC. The settings on record: 10 µM unless noted.
Experiment [13] deals with SN12C renal. The settings on record: 10 µM unless noted.
Experiment [14] concerns UO-31 renal. The following applies: 10 µM unless noted.
For experiment [15], the system named is A498 renal. The settings on record: 10 µM unless noted.
The subject of experiment [16] is CCRF-CEM leukemia. The settings on record: 10 µM unless noted.
Experiment [17] deals with MOLT-4 leukemia. The following applies: 10 µM unless noted.
Experiment [18] has as its system ACHN renal. The following applies: 10 µM unless noted.
Experiment [19] relates to CAKI-1 renal. The settings on record: 10 µM.
The subject of experiment [20] is TK-10 renal. The settings on record: 10 µM unless noted.

In the case of `C=C(C)C(=O)O[C@H]1C[C@@]2(C)OC(=CC2=O)[C@H](C)[C@H](O)[C@H]2OC(=O)C(=C)[C@@H]21`, the growth in [1] is 32.6%; in experiment [2] it was 95.6%; in experiment [3] it was 77.2%; in experiment [4], 106%; in experiment [5], 86.6%; in experiment [6] it was 79.7%. The growth was 88.2% in experiment [7]; 52.3% in experiment [8]; 57.7% in experiment [9]; 61.7% in experiment [10]; 43.1% in [11]; 73.6% in experiment [12]. The growth is 73.9% in [13]; 53.9% in experiment [14]; 131% in experiment [15]; 7.85% (active) in [16]; 76.6% in experiment [17].
In the case of `O=C1c2c(O)cc(O)cc2O[C@@H](c2ccc(O)cc2)[C@@H]1c1c(O)cc(O)c2c(=O)cc(-c3ccc(O)c(O)c3)oc12`, the growth in [1] is 101%; in [2], 101%; in [3], 82.6%; in experiment [4], 112%; in [5] it was 110%; in [6] it was 96.1%. In addition, the growth in experiment [7] was 99.6%; in experiment [8], 89.5%; in [9], 88.9%; in [10], 99.1%; in experiment [11], 117%; in experiment [12], 91.9%. Also, the growth was 105% in [13]; 97.3% in [14]; 85% in [18]; 120% in experiment [15]; 114% in [16]; 121% in experiment [17].
For `CCOC(=O)c1nn(-c2ccccc2)c(=O)c2c(N)c(C#N)c(-c3cccs3)cc12`, the growth is 87.6% in experiment [1]; 61.9% in [2]; -8.81% (active) in experiment [3]; 70.5% in [4]; 77.3% in [5]; 79.9% in experiment [6]. Moreover, the growth in experiment [7] was 96.4%; in [8], 85.8%; in [9], 73%; in experiment [10], 99.9%; in experiment [11] it was 98.4%; in [12], 83.9%. The growth is 75.1% in experiment [13]; 50.9% in experiment [14]; 54.4% in experiment [18]; 62.8% in experiment [19]; 102% in experiment [15]; 99.5% in experiment [16]. The growth in experiment [17] is 97%.
On to `IP(CCCSc1n(Cc2ccc3ccccc3c2)c(-c2ccccc2)c(-c2ccccc2)[n+]1Cc1ccc2ccccc2c1)(c1ccccc1)(c1ccccc1)c1ccccc1`, for which the growth in [1] is 94.5%; in [2] it was 2.7% (active); in [3] it was 43%; in experiment [4] it was 16.6%; in [5], 10.3%; in experiment [6] it was 32.1%. The growth in experiment [7] is 67.6%; in experiment [8] it was 26.6%; in experiment [9] it was 8% (active); in experiment [10] it was 32.8%; in experiment [11], 2.52% (active); in experiment [12], 32%. For the same compound, the growth was 57% in experiment [13]; 70.1% in experiment [14]; 66.9% in [20]; 77.6% in experiment [19]; 32.5% in experiment [16]; 46.7% in experiment [17].
For the compound `CCCCSc1nnc(-c2ccc(-c3ccc(Cl)cc3)nc2C)o1`, the growth in experiment [1] was 92.6%; in experiment [2], 97.2%; in experiment [3], 90.3%; in experiment [4] it was 97.8%; in experiment [5] it was 104%; in [6], 91.9%. For the same compound, the growth in [7] is 99.3%; in experiment [8], 84.1%; in [9] it was 101%; in [10] it was 99.9%; in experiment [11], 106%; in experiment [12], 95.4%. For the same compound, the growth in experiment [13] is 98.2%; in experiment [14] it was 93.4%; in experiment [20], 109%; in experiment [19] it was 95.4%; in experiment [15] it was 71%; in experiment [16], 99.7%. In [17], the growth is 96.3%.
On to `O=C(CN1CCN(c2cc(=O)n(-c3ccccc3)c3ccccc23)CC1)Nc1ccc([N+](=O)[O-])cc1`, for which the growth in [1] is 95.1%; in experiment [2], 105%; in [3] it was 88%; in [4] it was 87.1%; in [5], 93.9%; in experiment [6] it was 84.7%. Further, the growth in [7] was 74.1%; in experiment [8], 63.4%; in experiment [9] it was 89.3%; in experiment [10], 101%; in [11] it was 101%; in [12], 88.7%. The growth in experiment [13] was 87.2%; in experiment [14], 62%; in experiment [18], 87%; in experiment [19], 98.1%; in experiment [15], 88.2%; in experiment [17] it was 90%.
Turning to `Cc1nn(-c2ccc(Br)cc2)c2nc(CCl)[nH]c(=O)c12`, the growth in experiment [1] is 103%; in experiment [2] it was 104%; in [3] it was 99.7%; in experiment [4], 97.1%; in [5], 98.5%; in experiment [6] it was 96.4%. Also, the growth in experiment [7] is 102%; in experiment [8], 95.1%; in [9], -9.8% (active); in experiment [10] it was 103%; in experiment [11] it was 99.9%; in [12] it was 99.5%. Moreover, the growth in [13] is 100%; in [14], -90.1% (active); in [18], 94.8%; in [19], 96.3%; in experiment [16], 83.6%.
For the compound `O=c1[nH]c(CCl)nc2c1cnn2-c1ccccc1`, the growth is 99.9% in experiment [1]; 115% in [2]; 93.6% in experiment [3]; 96.4% in [4]; 103% in experiment [5]; 105% in experiment [6]. The growth in experiment [7] is 99%; in [8] it was 96.2%; in experiment [9] it was -38.5% (active); in experiment [10] it was 107%; in [11], -89.8% (active); in [12], 100%. Also, the growth was 99.8% in [13]; -20.9% (active) in experiment [14]; 154% in experiment [20]; 97.6% in experiment [19]; 101% in experiment [16]; 104% in [17].

The record behind these values is PubChem BioAssay (NCI).
